The list is not random: actives were taken first. Their share in the collection is about 1.4%.
GRK2 aptamer HTS: inhibitors of human GRK2 displacing RNA aptamer; P25098; bead flow cytometry, FAM-aptamer displacement from GRK2; inhibition of aptamer binding, % at 10 µM; 330,000 compounds, 0.59% hits; AID 488847;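 active = inhibition of aptamer binding above 40%, roughly 3 SD of noise, on plates passing a quality check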;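 note: median bead fluorescence of bound FAM aptamer so fluorescent compounds give negative values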
VLA-4 inh: inhibition in a human VLA-4 binding assay; VLA-4 expressing cells, ligand binding flow cytometry; inhibition, % (about 7 µM as worked out from the volumes in the protocol); 330,000 compounds, 0.2% hits; AID 2557; in the data active = inhibition above about 50%
APOBEC3A inh: blocks human APOBEC3A ssDNA deamination | P31941 | recombinant A3A, FAM/TAMRA ssDNA deamination fluorescence | inhibition, % at 20 µM | 330,000 compounds, 0.41% hits | AID 493011;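 active = at least 40% inhibition at 20 µM here, with at most 30% in a related deaminase screen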
Target sequence (P31941 whole entry, looked up): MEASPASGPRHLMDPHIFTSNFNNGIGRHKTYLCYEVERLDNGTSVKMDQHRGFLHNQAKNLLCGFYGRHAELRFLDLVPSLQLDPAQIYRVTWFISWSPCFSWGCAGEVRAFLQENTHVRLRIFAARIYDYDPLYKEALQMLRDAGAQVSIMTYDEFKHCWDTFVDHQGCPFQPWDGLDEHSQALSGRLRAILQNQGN
A3G deaminase: inhibitors of human APOBEC3G DNA deaminase; 330,000 compounds, 0.28% hits; Q9HC16; recombinant A3G, ssDNA deamination FAM/TAMRA fluorescence; inhibition, % at 20 µM;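 active = inhibition of at least 40% at 20 µM, with no more than 30% in the related APOBEC3A deaminase screen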
Target sequence (Q9HC16 whole entry, looked up): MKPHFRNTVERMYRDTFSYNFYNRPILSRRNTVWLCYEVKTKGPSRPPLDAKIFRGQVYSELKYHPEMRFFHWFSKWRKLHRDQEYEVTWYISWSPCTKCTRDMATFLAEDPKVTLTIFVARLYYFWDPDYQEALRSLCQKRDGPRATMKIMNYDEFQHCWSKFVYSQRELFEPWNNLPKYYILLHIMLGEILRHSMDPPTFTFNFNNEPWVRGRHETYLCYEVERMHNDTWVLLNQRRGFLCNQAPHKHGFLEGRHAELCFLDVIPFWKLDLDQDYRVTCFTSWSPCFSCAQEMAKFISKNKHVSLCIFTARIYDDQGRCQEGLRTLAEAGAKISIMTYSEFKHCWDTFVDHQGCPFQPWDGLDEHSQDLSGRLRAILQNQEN
VLA-4 mod pick: confirmation of allosteric modulators of human VLA-4 integrin. shares compounds with VLA-4 inh. U937 cells, HUTS-21 LIBS mAb binding, flow cytometry; LDV ligand present at threefold Kd. inhibition, % at 6.7 µM. 1,300 compounds, 2% hits; in the data active = inhibition above about 40%
Hits are given with their value; 0 = inactive; - = not tested or not shown; ! = not confirmed by another sample.

SMILES	GRK2 aptamer HTS	VLA-4 inh	APOBEC3A inh	A3G deaminase	VLA-4 mod pick
COc1ccc(NC(=O)Nc2ccc3c(c2)C(=O)N([C@H](C)CO)C[C@H](C)[C@@H](CN(C)C(=O)NC2CCCCC2)O3)cc1	0	49.6	0	0	0
Cc1ccc(NC(=S)NCc2ccccc2)cc1[N+](=O)[O-]	0	0	0	0	-
S=c1[nH]nc(-c2ccco2)n1/N=C/C(Cl)=C/c1ccccc1	0	0	0	0	-
C=CCC[C@H](Cc1ccc(F)cc1)C(=O)OC[C@H](C)NC(=O)[C@@H](CC=C)CC(=O)N[C@H](CO)Cc1ccccc1	0	0	0	0	-
COc1ccc(/C=C/c2nc3cc(-c4ccccc4)ccc3o2)cc1O	0	0	0	0	-
N#Cc1c2c(c(-n3cnc4ccccc43)n3c1nc1ccccc13)CCC2	0	93.7	0	0	0
CCOC(=O)c1cnc2c(C)cc(C)cc2c1Nc1ccc(S(=O)(=O)Nc2ncccn2)cc1	0	0	0	0	-
O=C1CCC(c2ccccc2)=NN1	0	0	0	0	-
Cc1ccc(C2=C/C(=C/c3cccnc3)C(=O)O2)c(C)c1	0	0	0	0	-
N#CCN1CCCC(C(N)=O)C1 (stereo not drawn)	0	0	0	0	-
N#Cc1cc2cc3c(cc2nc1NCCNC(=S)NCCCN1CCOCC1)OCO3	0	0	0	0	-
Cc1cccc2c1c(N=NC(N)=S)c(O)n2C1OC(CO)C(O)C(O)C1O (stereo not drawn)	0	0	0	0	-
Cc1ccc2nc(-c3ccccc3)cc(C(=O)N3CCN(S(=O)(=O)c4c(C)noc4C)CC3)c2c1	0	0	0	0	0
O=C(Cn1c(=O)oc2ccccc21)Nc1ccccc1C(F)(F)F	0	0	0	0	-
O=C(c1cc(-c2cccnc2)nc2ccc(Br)cc12)N1CCN(c2ncccn2)CC1	0	0	0	0	0
O=C(c1ccc(CN2CCc3ccccc3C2)cc1)N1CCN(c2ccccc2)CC1	0	0	0	0	0
Cc1sc2ncnc(N3CCC(C(=O)Nc4ccc(OC(F)F)c(Cl)c4)CC3)c2c1C	0	0	0	0	-
COCCNC(=O)/C(C#N)=C/c1ccc(C(=O)O)cc1	0	0	0	0	0
COc1cccc(-c2sc3ccc(OC)cc3c2-c2ccc(OCCN(C)C)cc2)c1	0	51.5	0	0	0
c1ccc2[nH]c(NCCCN3CCOCC3)nc2c1	0	61.8	0	0	0
Cc1nn(C)c(C(=O)N/N=C/c2cccc(Oc3ccccc3)c2)c1Br	0	0	0	0	-
COc1cc(NC(=O)C(c2ccccc2)c2ccccc2)c(C(=O)O)cc1OC	0	0	0	0	0
CCOc1ccc(NC(=O)CN(c2cc(C)cc(C)c2)S(=O)(=O)c2c(C)noc2C)cc1	0	53.4	0	0	0
COC(=O)C(C)Oc1ccc(Oc2nc(Cl)ccc2Cl)cc1 (stereo not drawn)	0	52	0	0	0
Cc1cc2oc(=O)cc(-c3ccccc3)c2c(C)c1-c1ccc(CO)cc1	0	-	0	0	-
SMILES	GRK2 aptamer HTS	VLA-4 inh	APOBEC3A inh	A3G deaminase	VLA-4 mod pick
O=C(O)CCN1C(=O)/C(=C2\C(=O)N(Cc3ccccc3Cl)c3ccccc32)SC1=S	0	0	0	0	-
CCCCn1cc(C(C)(C)C)c(C#N)c1NC(C)=O	0	50	0	0	0
COCCn1c(=NC(=O)/C=C/c2ccccc2Cl)sc2cc(NC(C)=O)ccc21	0	0	0	0	-
CN1CC(=O)Nc2ccccc2C1=O	0	0	0	0	0
Cc1c(S(=O)(=O)N2CCC(C)CC2)c(=O)n(C)c(=O)n1C	0	50.4	0	0	0
COc1ccc(CCNC(=O)Cn2c(=O)oc3ccccc32)cc1OC	0	0	0	0	0
O=C(Nc1ccc(Cl)cc1)c1cccs1	0	0	0	0	-
N#Cc1cc2c([nH]c1=O)CCCC2	0	0	0	0	-
COc1ccc(C(=O)/C=C/C(=O)N(CC(=O)NC2CCCCC2)Cc2cccs2)c(O)c1	0	63	0	0	0
O=C(O)c1cccc(-n2cccc2/C=C2/SC(=O)N(CC(=O)N3CCCC3)C2=O)c1	0	0	0	0	-
O=S1(=O)C=C(N2CCOCC2)c2ccccc21	0	0	0	0	-
O=C1CCC(c2ccc3c(c2)CCC3)=NN1	0	53.5	0	0	0
Cc1cc(C(=O)N/N=C/c2cccc(Cl)c2Cl)no1	0	0	0	0	-
Cn1cccc1C(=O)NC(=O)COC(=O)c1ccccc1O	0	55.0	0	0	0
COc1ccccc1NC(=O)N1CCN(c2ccccn2)CC1	0	52.3	0	0	0
CCc1cc2c(=O)n3c(nc2s1)-c1[nH]c2ccc(OC)cc2c1CC3	0	0	0	0	0
CC(CNS(=O)(=O)c1ccccc1)(c1ccccc1)N1CCOCC1 (stereo not drawn)	0	0	0	0	-
CN1C(=O)C2(OCC(C)([N+](=O)[O-])CO2)c2ccccc21 (stereo not drawn)	0	0	-	-	-
O=C(NC(=S)Nc1ccccc1)c1cccs1	0	0	0	0	-
COc1cc(NC(=O)c2cc(S(=O)(=O)N3CCCCC3)ccc2N2CCOCC2)cc(OC)c1	0	0	0	0	0
Fc1ccc2nc(Nc3nc4c(F)cccc4s3)sc2c1	0	53	0	0	0
CC1(C(O)(C#CC[N+]2(C)CCCCC2)c2ccccc2)CCCC1 (stereo not drawn)	0	0	0	0	-
Cc1cc(N2C(=O)C(O)=C(C(=O)c3cc4ccccc4o3)C2c2cccc(Br)c2)no1 (stereo not drawn)	0	0	0	0	-
Cc1c(Cl)ccc2sc(NC(=O)c3ccco3)nc12	0	53.5	0	0	0
O=C(NNC1CC(=O)N(c2ccccc2)C1=O)c1cccnc1 (stereo not drawn)	0	0	0	0	-
SMILES	GRK2 aptamer HTS	VLA-4 inh	APOBEC3A inh	A3G deaminase	VLA-4 mod pick
Cc1cc(C)n(CC(O)CN2C(=O)NC(C)(C)C2=O)n1 (stereo not drawn)	0	54.2	0	0	0
COc1ccc(OC)c(CN2CCCC(C(=O)N3CCCCC3)C2)c1 (stereo not drawn)	0	0	0	0	-
COc1ccc(NC(=O)Nc2nc3ccccc3s2)cc1	0	0	0	0	-
Nc1cc(-c2ccc(Br)cc2)nn1S(=O)(=O)c1cccc2nsnc12	0	49.9	0	0	0
COc1ccc(-n2c(Cc3cc(=O)[nH]c(=O)[nH]3)nnc2SCc2ccccc2)cc1	0	51.1	0	0	0
CCN1CCN(c2cc(C)c3cc(NC(=S)N4CCOCC4)ccc3n2)CC1	0	0	0	0	-
CCN(CC)CCCNC(=O)c1cc(Nc2ccc(OC)cc2)nc2ccccc12	0	0	0	0	-
O=c1c2[nH]c3ccc(Br)cc3c2ncn1Cc1ccncc1	0	0	0	0	0
COC(=O)c1c(C)[nH]c(C(=O)C(C)OC(=O)C2CC2C)c1C (stereo not drawn)	0	0	0	0	0
O=C(COC(=O)c1ccccn1)Nc1ccccc1OC(F)F	0	0	0	0	-
